Results filed as inconclusive are left out. Active and inactive are the calls of the source. Unless noted, calls follow the shape of the dose curve; as a rule, active = well fitted curve in the direction sought with a large enough effect in the repeat runs; inconclusive = weak or mixed curves; inactive = no such curve, though single readings can be large; an effect the other way counts as inactive or inconclusive.
How the values were obtained:
[1] = qHTS assay to identify small molecule antagonists of the glucocorticoid receptor (GR) signaling pathway - cell viability counter screen (AID 720693); also: % is scaled to controls: 0 for no effect and ±100 for the full control effect; nearly all actives have a fitted effect of over 55% in size
[2] = qHTS assay for identifying genotoxic compounds that show differential cytotoxicity against isogenic chicken DT40 cell lines with known DNA damage response pathways - wild type cell line (AID 743012); also: nearly all actives have a fitted effect of over 60% in size; also: potency is read from the fitted curve at half-maximal effect
In short: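 Parental DNA repair-proficient DT40 cells, 300 per well, were pre-incubated ~0.5 h at 37 C/5% CO2, pin-dosed with compounds in DMSO, then incubated 40 h. Viability was read as CellTiter-Glo luminescence after 30 min at room temperature.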

[3] = qHTS assay for identifying genotoxic compounds that show differential cytotoxicity against isogenic chicken DT40 cell lines with known DNA damage response pathways - Rev3 mutant cell line (AID 743014); also: nearly all actives have a fitted effect of over 55% in size; also: potency is read from the fitted curve at half-maximal effect
[4] = qHTS assay to identify small molecule antagonists of the androgen receptor (AR) signaling pathway - cell viability counter screen (AID 743033; also: % is scaled to controls: 0 for no effect and ±100 for the full control effect; nearly all actives have a fitted effect of over 45% in size)
[5] = qHTS assay to identify small molecule antagonists of the androgen receptor (AR) signaling pathway using the MDA cell line - cell viability counter screen (AID 743041; also: % is scaled to controls: 0 for no effect and ±100 for the full control effect; nearly all actives have a fitted effect of over 45% in size)
In short: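 Cells were plated at 3,000 per well and left 5 h. Compounds in DMSO were then pinned in, followed by R1881. After 16 h at 37C, CellTiter-Fluor fluorescence gave viability.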

[6] = qHTS assay to identify small molecule antagonists of the thyroid receptor (TR) signaling pathway - cell viability counter screen (AID 743064); also: nearly all actives have a fitted effect of over 50% in size; also: potency is read from the fitted curve at half-maximal effect
In short: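 GH3.TRE-Luc rat pituitary cells carrying a TRE-luciferase reporter were treated with compound plus 1 nM T3 (final) for 23.5 h at 37 °C. Viability was then read in the same wells by CellTiter-Fluor fluorescence after a further 30 min.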

[7] = qHTS assay to identify small molecule antagonists of the thyroid receptor (TR) signaling pathway (AID 743065); also: nearly all actives have a fitted effect of over 55% in size; also: potency is read from the fitted curve at half-maximal effect
In short: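 Antagonism measured as loss of luciferase signal in GH3 cells stably carrying a TRE-luciferase reporter, co-treated with compound and T3 (1 nM final) for 23.5 h at 37 C. Viability was read in the same well by CellTiter-Fluor.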

[8] = test system: thyroid hormone receptor (rat, GH3 cells); assay: qHTS assay to identify small molecule agonists of the thyroid receptor (TR) signaling pathway (AID 743066; calls by dose curve; also: % is scaled to controls: 0 for no effect and ±100 for the full control effect)
[9] = qHTS assay to identify small molecule antagonists of the estrogen receptor alpha (ER-alpha) signaling pathway - cell viability counter screen (AID 743074; calls by dose curve;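 also: HEK293 cells carrying ER-alpha-UAS-bla reporter stimulated with 17beta-estradiol; % is scaled to controls: 0 for no effect and ±100 for the full control effect; nearly all actives have a fitted effect of over 45% in size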)
[10] = qHTS assay to identify small molecule antagonists of the estrogen receptor alpha (ER-alpha) signaling pathway using the BG1 cell line - cell viability counter screen (AID 743081);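 also: compound given together with 17beta-estradiol as the ER stimulus; % is scaled to controls: 0 for no effect and ±100 for the full control effect; nearly all actives have a fitted effect of over 45% in size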
Aromatase (Homo sapiens) = Aromatase (Homo sapiens) (UniProt P11511); assay: qHTS assay to identify aromatase inhibitors (AID 743083); also: % is scaled to controls: 0 for no effect and ±100 for the full control effect; nearly all actives have a fitted effect of over 55% in size
Chain of Aromatase (Homo sapiens) (P11511 whole entry, looked up): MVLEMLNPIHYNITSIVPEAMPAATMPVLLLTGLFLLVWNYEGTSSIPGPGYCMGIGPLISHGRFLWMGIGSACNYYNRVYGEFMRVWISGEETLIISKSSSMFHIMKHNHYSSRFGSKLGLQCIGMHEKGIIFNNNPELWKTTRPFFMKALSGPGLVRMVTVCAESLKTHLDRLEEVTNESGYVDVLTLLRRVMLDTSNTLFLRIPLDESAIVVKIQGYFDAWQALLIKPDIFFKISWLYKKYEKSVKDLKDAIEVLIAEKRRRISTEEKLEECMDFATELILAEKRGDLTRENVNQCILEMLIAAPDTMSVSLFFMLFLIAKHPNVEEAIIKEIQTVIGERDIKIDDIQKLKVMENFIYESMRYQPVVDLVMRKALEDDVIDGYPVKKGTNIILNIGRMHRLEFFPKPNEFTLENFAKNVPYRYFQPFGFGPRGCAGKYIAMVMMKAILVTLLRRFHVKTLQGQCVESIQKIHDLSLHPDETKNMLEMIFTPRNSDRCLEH

[11] = qHTS assay to identify aromatase inhibitors - cell viability counter screen (AID 743084)
[12] = molecular target: Estrogen receptor (Homo sapiens) (UniProt P03372); assay: qHTS assay to identify small molecule antagonists of the estrogen receptor alpha (ER-alpha) signaling pathway (AID 743069; active = well fitted curve in the direction sought with a large enough effect in the signal ratio in the repeat runs, not every such curve was filed as active; the % refers to the signal ratio; also: % is scaled to controls: 0 for no effect and ±100 for the full control effect)
Chain of Estrogen receptor (Homo sapiens) (P03372 whole entry, looked up): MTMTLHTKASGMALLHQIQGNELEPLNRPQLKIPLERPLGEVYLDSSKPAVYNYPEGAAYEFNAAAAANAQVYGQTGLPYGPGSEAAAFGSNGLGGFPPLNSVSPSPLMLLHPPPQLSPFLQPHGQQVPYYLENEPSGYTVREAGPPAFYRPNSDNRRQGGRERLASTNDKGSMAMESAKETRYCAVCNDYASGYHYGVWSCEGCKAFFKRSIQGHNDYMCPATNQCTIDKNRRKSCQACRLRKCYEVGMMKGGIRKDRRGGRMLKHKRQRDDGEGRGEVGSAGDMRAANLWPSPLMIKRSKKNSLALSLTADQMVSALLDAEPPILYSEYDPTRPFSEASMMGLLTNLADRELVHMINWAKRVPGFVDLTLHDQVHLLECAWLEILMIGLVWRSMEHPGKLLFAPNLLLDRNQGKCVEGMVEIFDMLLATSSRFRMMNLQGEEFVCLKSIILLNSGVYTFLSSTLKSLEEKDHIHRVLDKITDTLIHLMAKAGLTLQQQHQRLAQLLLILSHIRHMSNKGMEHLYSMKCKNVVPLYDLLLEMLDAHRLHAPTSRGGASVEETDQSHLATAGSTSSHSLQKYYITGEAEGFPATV
In short: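 ER-alpha-UAS-bla GripTite HEK293 line; 2% charcoal-stripped FBS overnight; plated, 4 hr 37C/5% CO2; cpd in DMSO + 17beta-estradiol, 18 hr 37C; LiveBLAzer B/G FRET substrate 2 hr RT; fluorescence intensity.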

[13] = molecular target: Estrogen receptor (Homo sapiens) (UniProt P03372); assay: qHTS assay to identify small molecule agonists of the estrogen receptor alpha (ER-alpha) signaling pathway (AID 743075; calls by dose curve; also: % is scaled to controls: 0 for no effect and ±100 for the full control effect)
[14] = molecular target: Estrogen receptor (Homo sapiens) (UniProt P03372); assay: qHTS assay to identify small molecule agonists of the estrogen receptor alpha (ER-alpha) signaling pathway using the BG1 cell line (AID 743079); details: BG1Luc4E2 cells, ERE-luciferase agonist, 22 h; activation: at 70.3 µM (top of the series); also: nearly all actives have a fitted effect of over 20% in size; also: potency is read from the fitted curve at half-maximal effect
[15] = qHTS assay to identify small molecule antagonists of the estrogen receptor alpha (ER-alpha) signaling pathway using the BG1 cell line (AID 743080; calls by dose curve;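 also: BG1 cells stimulated with 17beta-estradiol alongside compound; % is scaled to controls: 0 for no effect and ±100 for the full control effect; nearly all actives have a fitted effect of over 25% in size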)
In short: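 Luciferase inhibition measured with ONE-Glo after 30 min at RT in BG1Luc4E2 cells given test compounds and 17beta-estradiol for 21.5 h at 37 C; CellTiter-Fluor viability read in the same wells beforehand.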

[16] = molecular target: Androgen receptor (Homo sapiens) (UniProt P10275); assay: qHTS assay to identify small molecule agonists of the androgen receptor (AR) signaling pathway using the MDA cell line (AID 743040; also: % is scaled to controls: 0 for no effect and ±100 for the full control effect; nearly all actives have a fitted effect of over 20% in size)
Chain of Androgen receptor (Homo sapiens) (P10275 whole entry, looked up): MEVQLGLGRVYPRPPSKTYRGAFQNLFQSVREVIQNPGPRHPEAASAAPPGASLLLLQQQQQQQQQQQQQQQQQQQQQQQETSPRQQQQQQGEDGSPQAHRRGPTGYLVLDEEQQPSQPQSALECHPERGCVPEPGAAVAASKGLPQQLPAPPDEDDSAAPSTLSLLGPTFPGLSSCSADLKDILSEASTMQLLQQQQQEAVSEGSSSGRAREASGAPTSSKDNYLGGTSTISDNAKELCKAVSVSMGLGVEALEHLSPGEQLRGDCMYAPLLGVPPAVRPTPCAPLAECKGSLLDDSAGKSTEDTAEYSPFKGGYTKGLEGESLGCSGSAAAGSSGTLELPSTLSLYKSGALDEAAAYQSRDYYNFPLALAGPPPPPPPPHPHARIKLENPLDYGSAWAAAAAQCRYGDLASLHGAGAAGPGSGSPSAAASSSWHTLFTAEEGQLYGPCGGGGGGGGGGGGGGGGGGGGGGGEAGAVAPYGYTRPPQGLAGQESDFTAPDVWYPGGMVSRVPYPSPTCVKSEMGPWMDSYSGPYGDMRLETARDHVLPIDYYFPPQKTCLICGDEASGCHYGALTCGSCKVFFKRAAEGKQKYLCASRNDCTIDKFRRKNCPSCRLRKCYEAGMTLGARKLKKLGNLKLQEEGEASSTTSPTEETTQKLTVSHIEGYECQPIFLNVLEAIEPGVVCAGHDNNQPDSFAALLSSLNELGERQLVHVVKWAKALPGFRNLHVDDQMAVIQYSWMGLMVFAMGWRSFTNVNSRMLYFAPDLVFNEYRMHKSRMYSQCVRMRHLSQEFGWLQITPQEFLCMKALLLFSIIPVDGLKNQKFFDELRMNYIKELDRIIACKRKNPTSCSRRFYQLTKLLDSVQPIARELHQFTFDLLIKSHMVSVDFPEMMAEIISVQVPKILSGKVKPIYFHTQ
In short: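 Cells plated, 5 h at 37C/0% CO2; compound or DMSO pinned; 16 h at 37C; ONE-Glo added; luminescence measured after 30 min at room temperature. Reporter line: MDA-kb2 with MMTV-luciferase responsive to AR and GR.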

[17] = molecular target: Androgen receptor (Homo sapiens) (UniProt P10275); assay: qHTS assay to identify small molecule antagonists of the androgen receptor (AR) signaling pathway using the MDA cell line (AID 743042)
In short: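 Antagonist mode: compounds plus R1881 agonist added to MDA-kb2 AR-luc cells, incubated 16 h at 37C. Luciferase reporter luminescence quantified, with multiplexed CellTiter-Fluor readout for cell viability.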

[18] = qHTS assay for identifying genotoxic compounds that show differential cytotoxicity against isogenic chicken DT40 cell lines with known DNA damage response pathways - Rad54/Ku70 mutant cell line (AID 743015); also: potency is read from the fitted curve at half-maximal effect; nearly all actives have a fitted effect of over 60% in size
[19] = molecular target: Androgen receptor (Homo sapiens) (UniProt P10275); assay: qHTS assay to identify small molecule agonists of the androgen receptor (AR) signaling pathway (AID 743036; active = well fitted activation curve with a large enough effect in the signal ratio in the repeat runs, with a control signal flat, not every such curve was filed as active; the % refers to the signal ratio; also: % is scaled to controls: 0 for no effect and ±100 for the full control effect)
In short: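 HEK293 cells stably carrying a UAS-driven beta-lactamase reporter (GeneBLAzer AR-UAS-bla-GripTite) were plated at 2,000 cells/well, rested 4 h at 37C, then exposed to compounds in DMSO for 16 h. LiveBLAzer B/G FRET substrate was added for 2 h at room temperature; fluorescence read.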

CC1=CC(=O)CC(C)(C)C1(O)/C=C/C(C)=C\C(=O)O (stereo unspecified)
inactive: Potency [1] | Potency [2] | Potency [3] | Potency [4] | Potency [5] | Potency [6] | Potency [7] | outcome [8] | Potency [9] | Potency [10] | Potency (Aromatase (Homo sapiens)) | Potency [11]

CC(C)(C)C(=O)O
inactive: Potency [1] | Potency [2] | Potency [3] | Potency [4] | Potency [5] | Potency [6] | Potency [7] | outcome [8] | Potency [9] | Potency [10] | Potency (Aromatase (Homo sapiens)) | Potency [11]

CN1CCN(c2c(F)cc3c(=O)c(C(=O)O)cn4c3c2OCN4C)CC1
inactive: Potency [1] | Potency [2] | Potency [3] | Potency [5] | Potency [6] | Potency [7] | outcome [8] | Potency [12] | Potency [9] | Potency [13] | Potency [15] | Potency [10] | Potency (Aromatase (Homo sapiens)) | Potency [11]
active: Potency [14] 23.7 µM

CC(C)C(=O)O
inactive: Potency [1] | Potency [2] | Potency [3] | Potency [4] | Potency [7] | outcome [8] | Potency [12] | Potency [9] | Potency [13] | Potency [15] | Potency [10] | Potency (Aromatase (Homo sapiens))

[O]=[Bi]
inactive: viability change, negative = cytotoxic [1] -0.0549% [at 7.04 µM] | activity change, negative = cytotoxicity [2] -3.35% [at 8.52 µM] | activity, negative = cytotoxicity [3] 0.555% [at 8.53 µM] | viability change, negative = cytotoxic [5] -2.29% [at 8.47 µM] | activity change, negative = cytotoxic [6] 1.51% [at 8.44 µM] | activity, negative = inhibition [7] -1.71% [at 8.44 µM] | activation [8] -0.257% [at 8.08 µM] | activity, negative = inhibition [12] -6.92% [at 6.71 µM] | activity, negative = cytotoxicity [9] -18.5% [at 6.72 µM] | activation [13] -1.87% [at 6.71 µM] | activity change, negative = inhibition [15] 3.19% [at 8.47 µM] | activity change, negative = cytotoxicity [10] 0.603% [at 8.47 µM] | activity, negative = inhibition (Aromatase (Homo sapiens)) 15.6% [at 8.47 µM] | activity change, negative = cytotoxicity [11] -5.72% [at 8.47 µM]

CCCCC(=O)O[C@]1(C(=O)CO)[C@@H](C)C[C@H]2[C@@H]3CCC4=CC(=O)C=C[C@]4(C)[C@@]3(F)[C@@H](O)C[C@@]21C
inactive: Potency [1] | Potency [5] | outcome [8] | Potency [9] | Potency [13] | Potency [10] | Potency (Aromatase (Homo sapiens)) | Potency [11]
active: Potency [2] 43.3 µM | Potency [3] 24.3 µM | Potency [7] 61.1 µM

CCCCN(CCCC)CCCOC(=O)c1ccc(N)cc1
active: Potency [2] 4.52 µM | Potency [3] 2.27 µM
inactive: Potency [1] | Potency [5] | Potency [6] | Potency [7] | outcome [8] | Potency [9] | Potency (Aromatase (Homo sapiens)) | Potency [11]

CCCCCCCCCOC(C)=O
inactive: Potency [1] | Potency [2] | Potency [3] | Potency [5] | Potency [6] | Potency [7] | outcome [8] | Potency [12] | Potency [9] | Potency [13] | Potency [14] | Potency [15] | Potency [10] | Potency (Aromatase (Homo sapiens)) | Potency [11]

CN1CCN(CCCN2c3ccccc3Sc3ccc(S(=O)(=O)N(C)C)cc32)CC1
inactive: Potency [1] | Potency [3] | Potency [5] | outcome [8] | Potency [9] | Potency [10] | Potency (Aromatase (Homo sapiens)) | Potency [11]
active: Potency [6] 14.3 µM | Potency [7] 11.4 µM

Cc1ccc(S)cc1
inactive: Potency [1] | Potency [4] | Potency [5] | Potency [6] | Potency [13] | Potency [14] | Potency [15] | Potency [10] | Potency (Aromatase (Homo sapiens)) | Potency [11]
active: Potency [2] 61.1 µM

C=CC(C)=CCC=C(C)C
inactive: Potency [1] | Potency [3] | Potency [4] | Potency [5] | Potency [6] | outcome [8] | Potency [9] | Potency [10] | Potency (Aromatase (Homo sapiens)) | Potency [11]

CN(C(=O)C(Cl)Cl)c1ccc(OC(=O)c2ccco2)cc1
inactive: Potency [1] | Potency [16] | Potency [5] | Potency [17] | Potency [7] | outcome [8] | Potency [9] | Potency [10] | Potency (Aromatase (Homo sapiens)) | Potency [11]
active: Potency [2] 26.6 µM

O=C(OCCOCCO)c1ccccc1Nc1cccc(C(F)(F)F)c1
inactive: Potency [1] | Potency [3] | Potency [4] | Potency [5] | Potency [7] | outcome [8] | Potency [12] | Potency [9] | Potency [13] | Potency [14] | Potency [15] | Potency [10] | Potency (Aromatase (Homo sapiens)) | Potency [11]

C[C@@H]1C[C@H]2[C@@H]3CCC4=CC(=O)C=C[C@]4(C)[C@@]3(F)[C@@H](O)C[C@]2(C)[C@@]1(O)C(=O)CO
active: Potency [3] 0.553 µM | Potency [18] 55.3 µM
inactive: Potency [1] | Potency [4] | Potency [5] | outcome [8] | Potency [9] | Potency [10] | Potency (Aromatase (Homo sapiens)) | Potency [11]

CCCCCCCCSCCO
inactive: Potency [1] | Potency [2] | Potency [4] | Potency [19] | Potency [16] | Potency [5] | Potency [17] | Potency [6] | Potency [7] | outcome [8] | Potency [9] | Potency [10] | Potency (Aromatase (Homo sapiens)) | Potency [11]
